39 molecules from PubChem BioAssay (NCATS) can be followed below.

Structures are written as SMILES. Values joined by “and” are separate entries in the source; they are usually repeats but may differ in a detail not shown here. Identical values can stand only once. Results filed as inconclusive are left out. A call without a number means that no potency is given here. Active and inactive are the calls of the source. Calls follow the shape of the dose curve; as a rule, active = well fitted inhibition curve with a large enough effect; inconclusive = small, poorly fitted or top-dose-only effect; inactive = flat fitted curve, though single readings scatter.
Potency is read from the fitted curve at half-maximal effect.

The experiment can be described thus: P-glycoprotein substrates identified in KB-8-5-11 adenocarcinoma cell line, qHTS therapeutic library screen (AID 1346987). Also: nearly all actives have a fitted effect of over 65% in size. The following applies: KB-8-5-11 (P-gp overexpressing) viability, CellTiter-Glo, 72 h; series mostly up to 44.5 µM. The procedure, abridged:
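Luminescence from CellTiter-Glo, read 5 min after addition, quantified survival of KB-8-5-11 (P-gp-overexpressing) cells exposed to compounds for 72 h. AC50 was derived from concentration-response curves.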
For orientation: qHTS replaces the single test concentration by a dilution series.
Regarding `CN(C)CCN1C(=O)c2cccc3cc(N)cc(c23)C1=O`, the Potency was 14.8 µM (active).

Take `COC1=C(OC)C(=O)C(CC=C(C)CCC=C(C)CCC=C(C)CCC=C(C)CCC=C(C)CCC=C(C)CCC=C(C)CCC=C(C)CCC=C(C)CCC=C(C)C)=C(C)C1=O`: the Potency entry is “inactive”.

Take `Cc1ccc([N+](=O)[O-])cc1S(=O)(=O)N(C)N=Cc1cnc2ccc(Br)cn12`: the Potency is 0.0209 µM (active).

`CCc1cnn2c(NCc3ccc[n+]([O-])c3)cc(N3CCCC[C@@H]3CCO)nc12`: the Potency was 0.235 µM (active).

`COc1cc(C(C)C)c(Oc2cnc(NC(CO)CO)nc2N)cc1I`: the Potency entry was “inactive”.

Take `Nc1nc2c(c(=O)[nH]1)N(C=O)[C@H](CNc1ccc(C(=O)N[C@@H](CCC(=O)O)C(=O)O)cc1)CN2`: the Potency entry is “inactive”.

On to `CC(C)c1cc(C(C)C)c(CC(=O)NS(=O)(=O)Oc2c(C(C)C)cccc2C(C)C)c(C(C)C)c1`, for which the Potency is 7.31 µM (active).

As to `C[C@@H]1CC[C@@]2(OC1)OC1CC3C4CC=C5CC(O)CCC5(C)C4CCC3(C)C1[C@@H]2C` (some centres undefined), the Potency result is “inactive”.

As to `Cn1cnc(=N)c2[nH]cnc21`, the Potency is 10.5 µM (active).

Consider `Cn1cc(-c2cnn3c(N)c(Br)c([C@H]4CCCNC4)nc23)cn1`, for which the Potency result was “inactive”.

Consider `CC(C)n1cnc2c(NCCc3ccc(O)cc3)nc(-c3csc4ccccc34)nc21`, for which the Potency was 20.9 µM (active) and 20.6 µM (active).

In the case of `COc1cc(C[C@@H](CO)[C@H](CO)Cc2ccc(O)c(OC)c2)ccc1O`, the Potency entry is “inactive”.

Take `Cc1ccc(-n2[nH]c(C)c(N=Nc3cccc(-c4cccc(C(=O)O)c4)c3O)c2=O)cc1C`: the Potency entry is “inactive”.

In the case of `c1cncc(CN2CCC(n3ncc4c(N5CCOCC5)nc(-c5ccc6[nH]ccc6c5)nc43)CC2)c1`, the Potency was 469 nM (active) and 2.31 µM (active).

As to `C=CCNc1c(O)cc2c(O)c1C[C@@H](C)C[C@H](OC)[C@@H](O)[C@@H](C)C=C(C)[C@H](OC(N)=O)[C@@H](OC)C=CC=C(C)C(=O)N2`, the Potency was 6.62 µM (active).

As to `COc1cc2c(Nc3ccc(Cl)c(Cl)c3F)ncnc2cc1OCC1C[C@@H]2CN(C)C[C@H]2C1`, the Potency is 18.7 µM (active).

In the case of `CCCCCCCCc1ccc(CCC(N)(CO)CO)cc1`, the Potency was 23.5 µM (active).

Turning to `COC(=O)[C@H](CCCN=C(N)N)NS(=O)(=O)c1ccc(C)cc1`, the Potency entry is “inactive”.

As for `c1ccc2c(Oc3nc(Nc4ccc(N5CCOCC5)cc4)c4ncn(C5CCCCC5)c4n3)cccc2c1`, the Potency result was “inactive”.

On to `C=CC(=O)Nc1ccc2ncnc(Nc3ccc(OCc4cccc(F)c4)c(Cl)c3)c2c1`, for which the Potency was 23.5 µM (active) and 16.4 µM (active).

On to `O=C1CSC(=O)N1C(CCc1ccncc1)COc1ccc(-c2cccc([N+](=O)[O-])c2)cc1` (centres undefined), for which the Potency entry is “inactive”.

Turning to `Cc1ncc(-c2ccnc(Nc3ccc(S(C)(=O)=O)cc3)n2)n1C(C)C`, the Potency was 7.43 µM (active) and 13 µM (active).

`Cn1cc(-c2ccc3ncc(Cc4ccc5ncccc5c4)n3n2)cn1`: the Potency result was “inactive”.

As to `C=CC1=C(C(=O)O)N2C(=O)[C@@H](NC(=O)C(=NO)c3csc(N)n3)[C@H]2SC1`, the Potency result was “inactive”.

For the molecule `COc1ccc(Nc2nccc(NCCO)n2)cc1`, the Potency entry is “inactive”.

Consider `C[C@@H]1C(=O)O[C@H]2CC34[C@H]5C[C@@H](C(C)(C)C)C36[C@H](OC(=O)[C@@H]6O)O[C@@]4(C(=O)O5)[C@]21O` (some centres undefined), for which the Potency entry was “inactive”.

As for `CC(=O)SCC(Cc1ccccc1)C(=O)NCC(=O)OCc1ccccc1` (centres undefined), the Potency result was “inactive”.

In the case of `CCC(C=C[C@@H]1OC(=O)C=C[C@H]1C)=C[C@H](C)CC=CC(C)=C[C@@H](C)C(=O)[C@@H](C)[C@H](O)[C@@H](C)CC(C)=CC(=O)O`, the Potency was 0.196 µM (active).

In the case of `C#Cc1cccc(Nc2ncnc3cc(OCCOC)c(OCCO)cc23)c1`, the Potency was 23.5 µM (active).

For `CCS(=O)(=O)Nc1ccc2[nH]c(O)c(C(=Nc3ccc(CN4CCCCC4)cc3)c3ccccc3)c2c1`, the Potency result was “inactive”.

For the molecule `COc1ccc(C[C@@H](C)[C@@H](C)Cc2ccc(OC)c(OC)c2)cc1OC`, the Potency is 7.43 µM (active).

In the case of `Cc1nc(NC(=O)N2CCC[C@@H]2C(N)=O)sc1-c1ccnc(C(C)(C)C(F)(F)F)c1`, the Potency is 6.62 µM (active).

`c1coc(CNc2ncnc3nc[nH]c23)c1`: the Potency entry is “inactive”.

`CC(C=CC=C(C)C=CC1=C(C)CCCC1(C)C)=CC=CC=C(C)C=CC=C(C)C=CC1=C(C)CCCC1(C)C`: the Potency entry is “inactive”.

On to `CC(C)[C@H](CO)Nc1nc(Nc2cccc(Cl)c2)c2ncn(C(C)C)c2n1`, for which the Potency was 10.5 µM (active) and 20.6 µM (active).

As for `N#CC(=C(O)c1ccc(Cl)cc1Cl)c1nc2cc(Cl)ccc2c(=O)[nH]1`, the Potency result is “inactive”.

With `CC[C@H](CC[C@@H](C)[C@H]1CC[C@H]2[C@@H]3CC=C4C[C@@H](O)CC[C@]4(C)[C@@H]3CC[C@]12C)C(C)C`, the Potency result was “inactive”.

On to `NC(=O)Nc1sc(-c2ccc(F)cc2)cc1C(N)=O`, for which the Potency was 8.33 µM (active).

As to `COc1cc(OC)cc(-c2ccc3ncc4ccc(=O)n(-c5ccc(N6CCNCC6)c(C(F)(F)F)c5)c4c3c2)c1`, the Potency is 7.43 µM (active).
